# Experimental data taken from the supplement of paper PMC10849652.
# Of roughly 7,900 targets only a part is listed; those with a hit were picked by preference. About 0.6% of all pairs of compound and target were hits. Values without a mark were called inactive.
# Tests used:
# Test in all cases: log2 fold change, soluble protein after heating vs DMSO (PISA); higher = thermal stabilisation; K562 cells, 10 uM, 30 min; active = over 0.2 and 3.5 SD of the protein, either way, in both replicates (recomputed)
# [1] = compound: NC(=O)Nc1cc(-c2cccc(F)c2)sc1C(=O)N[C@H]1CCCNC1
# How it was run: (§1)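 Aliquots of K562 cells (2×10^6 cells/mL) treated with 10 μM compound for 30 min were heated for 3 min over 48°C-58°C. After pooling and extraction in PBS with 0.5% NP-40 at 4°C, soluble protein from a 21,000xg, 90 min spin was quantified by TMTpro 16plex LC-MS/MS with channel sums equalised. Thermal stability is expressed against control samples, from duplicates, as a log2 fold change.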
# [2] = compound: NC(=O)c1cnc(N[C@@H]2CCCC[C@@H]2N)nc1Nc1cccc(-n2nccn2)c1
# How it was run: as §1
# [3] = compound: NC1(c2ccc(-c3nc4ccn5c(=O)[nH]nc5c4cc3-c3ccccc3)cc2)CCC1
# How it was run: as §1
# [4] = compound: NCC(=O)Nc1ccc(-n2nc(C(F)(F)F)cc2-c2ccc3c(ccc4ccccc43)c2)cc1
# How it was run: as §1
# [5] = compound: Nc1ccccc1NC(=O)c1ccc(CNC(=O)OCc2cccnc2)cc1 [entinostat]
# How it was run: as §1
# [6] = compound: O=C(CCCCCCC(=O)Nc1ccccc1)NO [vorinostat]
# How it was run: as §1
# [7] = compound: O=C(CCCCCCNC(=O)c1cnc(N(c2ccccc2)c2ccccc2Cl)nc1)NO [citarinostat]
# How it was run: as §1
# [8] = compound: O=C(O)c1ccc2c(c1)nc(Nc1cccc(Cl)c1)c1ccncc12 [silmitasertib]
# How it was run: as §1
# [9] = compound: O=C1NC(=O)C(c2cnc3ccccn23)=C1c1cn2c3c(cc(F)cc13)CN(C(=O)N1CCCCC1)CC2
# How it was run: as §1
# [10] = compound: c1cc(OCCN2CCCCC2)cc(-c2n[nH]c3ccc(-c4nnc[nH]4)cc23)c1
# How it was run: as §1
# UniProt Q9Y5Y5, sequence (Q9Y5Y5 whole entry, looked up): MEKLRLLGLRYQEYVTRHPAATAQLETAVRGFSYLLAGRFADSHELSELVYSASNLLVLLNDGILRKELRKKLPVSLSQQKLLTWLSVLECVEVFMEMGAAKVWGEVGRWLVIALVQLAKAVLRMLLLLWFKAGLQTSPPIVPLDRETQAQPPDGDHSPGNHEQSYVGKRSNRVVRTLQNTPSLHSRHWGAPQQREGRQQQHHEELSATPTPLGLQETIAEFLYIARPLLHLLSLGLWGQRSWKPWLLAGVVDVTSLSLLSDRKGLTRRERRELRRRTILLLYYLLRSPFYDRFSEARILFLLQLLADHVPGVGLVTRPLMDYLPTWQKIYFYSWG
# UniProt Q14442, sequence (Q14442 whole entry, looked up): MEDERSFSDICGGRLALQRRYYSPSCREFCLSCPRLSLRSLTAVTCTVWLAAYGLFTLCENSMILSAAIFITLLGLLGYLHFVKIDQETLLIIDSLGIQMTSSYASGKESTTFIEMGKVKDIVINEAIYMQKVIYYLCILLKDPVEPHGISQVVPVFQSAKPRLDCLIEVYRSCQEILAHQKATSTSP
# UniProt Q15173, sequence (Q15173 whole entry, looked up): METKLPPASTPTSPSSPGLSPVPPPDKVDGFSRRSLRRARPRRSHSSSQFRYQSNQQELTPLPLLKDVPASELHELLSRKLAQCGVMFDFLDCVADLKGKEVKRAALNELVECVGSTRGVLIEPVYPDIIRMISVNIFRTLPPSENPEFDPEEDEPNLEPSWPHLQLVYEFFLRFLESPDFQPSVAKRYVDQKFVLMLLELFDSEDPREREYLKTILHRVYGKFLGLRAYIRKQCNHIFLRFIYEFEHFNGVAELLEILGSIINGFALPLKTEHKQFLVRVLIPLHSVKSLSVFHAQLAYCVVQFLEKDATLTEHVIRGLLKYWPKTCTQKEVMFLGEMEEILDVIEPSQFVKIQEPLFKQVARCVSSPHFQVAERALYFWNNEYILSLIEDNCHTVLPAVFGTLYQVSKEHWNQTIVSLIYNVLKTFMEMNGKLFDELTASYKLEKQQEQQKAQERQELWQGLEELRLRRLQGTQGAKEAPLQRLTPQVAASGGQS
# UniProt P28070, sequence (P28070 whole entry, looked up): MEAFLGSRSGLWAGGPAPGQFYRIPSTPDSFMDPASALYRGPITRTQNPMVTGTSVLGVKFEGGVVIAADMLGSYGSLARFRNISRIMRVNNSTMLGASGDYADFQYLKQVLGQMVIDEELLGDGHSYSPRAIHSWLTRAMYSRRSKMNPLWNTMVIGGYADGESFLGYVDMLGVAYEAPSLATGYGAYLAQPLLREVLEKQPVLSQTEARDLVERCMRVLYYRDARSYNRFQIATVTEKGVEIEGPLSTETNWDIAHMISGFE
# UniProt Q9NYI0, sequence (Q9NYI0 whole entry, looked up): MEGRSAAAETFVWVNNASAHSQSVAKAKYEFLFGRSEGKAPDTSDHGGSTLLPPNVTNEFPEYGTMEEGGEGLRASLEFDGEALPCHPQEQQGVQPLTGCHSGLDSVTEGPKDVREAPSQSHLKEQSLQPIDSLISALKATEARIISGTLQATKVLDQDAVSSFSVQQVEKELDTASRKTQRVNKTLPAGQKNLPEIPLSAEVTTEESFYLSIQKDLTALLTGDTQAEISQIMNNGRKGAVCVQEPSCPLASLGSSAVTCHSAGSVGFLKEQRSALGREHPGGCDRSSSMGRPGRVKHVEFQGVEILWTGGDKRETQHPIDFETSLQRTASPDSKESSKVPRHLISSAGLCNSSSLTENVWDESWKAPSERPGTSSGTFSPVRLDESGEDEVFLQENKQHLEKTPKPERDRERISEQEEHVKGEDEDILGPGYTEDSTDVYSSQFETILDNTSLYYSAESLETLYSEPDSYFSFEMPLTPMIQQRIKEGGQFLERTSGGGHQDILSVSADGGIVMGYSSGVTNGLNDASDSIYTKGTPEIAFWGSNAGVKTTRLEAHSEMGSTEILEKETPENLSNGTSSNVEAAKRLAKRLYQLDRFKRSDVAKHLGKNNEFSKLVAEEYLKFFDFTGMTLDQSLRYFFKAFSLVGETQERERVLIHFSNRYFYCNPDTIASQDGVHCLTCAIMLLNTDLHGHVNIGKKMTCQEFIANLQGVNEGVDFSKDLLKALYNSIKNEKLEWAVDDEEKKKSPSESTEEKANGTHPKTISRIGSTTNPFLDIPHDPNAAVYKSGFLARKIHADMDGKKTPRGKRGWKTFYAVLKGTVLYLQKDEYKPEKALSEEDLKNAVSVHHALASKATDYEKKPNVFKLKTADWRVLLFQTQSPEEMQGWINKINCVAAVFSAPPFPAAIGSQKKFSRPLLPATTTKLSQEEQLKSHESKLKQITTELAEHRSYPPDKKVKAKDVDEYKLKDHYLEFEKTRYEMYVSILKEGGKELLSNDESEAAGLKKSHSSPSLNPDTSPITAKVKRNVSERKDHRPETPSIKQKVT
# UniProt Q68D20, sequence (Q68D20 whole entry, looked up): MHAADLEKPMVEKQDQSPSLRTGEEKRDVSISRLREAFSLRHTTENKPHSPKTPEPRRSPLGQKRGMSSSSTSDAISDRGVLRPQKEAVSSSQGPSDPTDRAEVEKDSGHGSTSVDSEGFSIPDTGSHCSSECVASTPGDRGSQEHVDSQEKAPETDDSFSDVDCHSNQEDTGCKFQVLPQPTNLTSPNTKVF
# UniProt P27815, sequence (P27815 whole entry, looked up): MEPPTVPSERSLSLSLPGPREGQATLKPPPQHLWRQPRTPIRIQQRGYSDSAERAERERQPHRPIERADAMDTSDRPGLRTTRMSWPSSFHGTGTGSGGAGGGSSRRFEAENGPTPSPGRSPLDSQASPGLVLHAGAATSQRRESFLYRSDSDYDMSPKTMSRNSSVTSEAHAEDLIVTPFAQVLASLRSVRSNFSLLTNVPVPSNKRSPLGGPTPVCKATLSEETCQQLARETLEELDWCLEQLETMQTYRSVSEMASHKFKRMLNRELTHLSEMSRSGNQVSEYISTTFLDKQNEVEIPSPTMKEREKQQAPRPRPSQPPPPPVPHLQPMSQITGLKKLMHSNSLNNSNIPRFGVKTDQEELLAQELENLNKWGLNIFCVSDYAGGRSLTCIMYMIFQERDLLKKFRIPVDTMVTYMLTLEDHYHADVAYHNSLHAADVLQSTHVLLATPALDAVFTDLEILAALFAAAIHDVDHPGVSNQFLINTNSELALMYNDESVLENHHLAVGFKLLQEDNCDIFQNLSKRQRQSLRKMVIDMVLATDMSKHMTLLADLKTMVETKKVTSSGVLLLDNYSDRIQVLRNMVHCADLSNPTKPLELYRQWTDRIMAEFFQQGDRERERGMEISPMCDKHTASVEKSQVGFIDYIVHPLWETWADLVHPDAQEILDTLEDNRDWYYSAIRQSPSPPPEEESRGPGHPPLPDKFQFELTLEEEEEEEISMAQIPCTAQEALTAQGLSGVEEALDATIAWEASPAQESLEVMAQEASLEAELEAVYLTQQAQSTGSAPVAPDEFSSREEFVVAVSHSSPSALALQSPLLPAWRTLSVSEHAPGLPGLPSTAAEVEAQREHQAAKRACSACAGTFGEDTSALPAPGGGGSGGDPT
# UniProt Q8N2W9, sequence (Q8N2W9 whole entry, looked up): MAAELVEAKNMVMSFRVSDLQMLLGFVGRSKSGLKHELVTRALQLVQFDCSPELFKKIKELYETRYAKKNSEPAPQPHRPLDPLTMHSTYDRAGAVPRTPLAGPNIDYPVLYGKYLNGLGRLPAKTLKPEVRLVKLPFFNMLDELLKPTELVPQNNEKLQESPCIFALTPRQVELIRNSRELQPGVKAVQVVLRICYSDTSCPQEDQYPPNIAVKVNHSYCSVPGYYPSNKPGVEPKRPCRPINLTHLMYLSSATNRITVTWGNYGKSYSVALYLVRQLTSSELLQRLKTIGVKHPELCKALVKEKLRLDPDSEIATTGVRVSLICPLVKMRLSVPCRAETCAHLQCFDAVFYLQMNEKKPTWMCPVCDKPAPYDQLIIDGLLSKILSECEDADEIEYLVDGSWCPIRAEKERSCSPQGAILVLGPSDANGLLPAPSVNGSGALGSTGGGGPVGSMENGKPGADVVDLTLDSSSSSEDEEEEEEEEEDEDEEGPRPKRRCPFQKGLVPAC
# UniProt Q8NDX5, sequence (Q8NDX5 whole entry, looked up): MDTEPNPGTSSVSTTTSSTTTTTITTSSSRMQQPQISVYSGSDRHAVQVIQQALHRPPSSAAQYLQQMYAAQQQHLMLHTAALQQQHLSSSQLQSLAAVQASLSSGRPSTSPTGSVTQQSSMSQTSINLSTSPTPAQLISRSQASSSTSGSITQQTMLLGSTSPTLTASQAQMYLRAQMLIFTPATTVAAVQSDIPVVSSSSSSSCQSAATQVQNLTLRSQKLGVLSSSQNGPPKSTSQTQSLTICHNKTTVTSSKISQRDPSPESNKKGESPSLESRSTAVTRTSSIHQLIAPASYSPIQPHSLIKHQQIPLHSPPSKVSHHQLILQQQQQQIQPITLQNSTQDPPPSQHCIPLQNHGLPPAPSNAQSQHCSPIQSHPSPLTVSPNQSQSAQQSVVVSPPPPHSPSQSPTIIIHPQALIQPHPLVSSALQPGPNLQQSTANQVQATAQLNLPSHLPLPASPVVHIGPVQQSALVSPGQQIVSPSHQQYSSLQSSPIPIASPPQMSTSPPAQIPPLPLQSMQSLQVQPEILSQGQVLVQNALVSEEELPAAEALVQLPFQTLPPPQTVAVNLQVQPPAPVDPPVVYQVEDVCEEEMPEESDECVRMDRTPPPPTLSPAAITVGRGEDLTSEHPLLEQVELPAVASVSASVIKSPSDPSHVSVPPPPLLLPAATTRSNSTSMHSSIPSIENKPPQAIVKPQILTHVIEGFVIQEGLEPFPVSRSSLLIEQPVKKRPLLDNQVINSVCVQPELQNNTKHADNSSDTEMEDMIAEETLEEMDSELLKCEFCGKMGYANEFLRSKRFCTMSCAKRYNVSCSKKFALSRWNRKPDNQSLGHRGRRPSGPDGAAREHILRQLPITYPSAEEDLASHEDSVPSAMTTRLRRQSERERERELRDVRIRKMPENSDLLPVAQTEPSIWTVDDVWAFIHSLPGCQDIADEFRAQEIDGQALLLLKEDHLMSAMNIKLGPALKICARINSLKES
Target,log2 fold change [1],log2 fold change [2],log2 fold change [3],log2 fold change [4],log2 fold change [5],log2 fold change [6],log2 fold change [7],log2 fold change [8],log2 fold change [9],log2 fold change [10]
PSMB4 (UniProt P28070),0.029,-0.01,0.068,0.01,-0.036,-0.019,0.008,0.002,0.022,-0.014
PEX16 isoform 2 (UniProt Q9Y5Y5),0.061,-0.052,-0.171,-0.031,0.022,0.115,0.081,-0.025,0.033,-0.051
PARP16 isoform 3 (UniProt Q8N5Y8),0.116,0.077,0.239,-0.036,0.053,0.117,0.006,-0.197,-0.022,-0.065
PRMT7 (UniProt Q9NVM4),0.034,-0.093,-0.165,-0.021,0.026,-0.023,-0.032,0.067,-0.103,-0.05
PHRF1 (UniProt Q9P1Y6),,,0.148,,,,,0.176,,
PPP1R12C (UniProt Q9BZL4),-0.151,,-0.031,-0.022,0.072,0.487,-0.008,0.122,-0.073,-0.278
PSMA3 (UniProt G3V4X5),,,,-0.055,,,,,,
PRR14L (UniProt Q5THK1),,-0.205,,-0.176,,-0.009,,,,
PAN2 (UniProt Q504Q3),,,,-0.198,,,-0.127,,,0.002
PIM1 isoform 2 (UniProt P11309),,,0.388,,,-0.123,,0.575,,
PRKD2 (UniProt M0R346),-0.279,,,,0.032,0.021,,,-0.15,
PSMC1 (UniProt G3V4X1),,,,,,0.168,,,,
PSMB9 (UniProt P28065),-0.122,-0.102,,0.029,-0.118,0.086,-0.028,,-0.061,0
PPP2R5C isoform 2 (UniProt Q13362),,,-0.183,,,,0.069,-0.064,,0.105
PCID2 (UniProt Q5JVF3),-0.019,,-0.103,0.06,0.12,0.199,-0.004,0.038,-0.15,0.062
PIK3CD (UniProt O00329),0.086,0.014,,-0.047,-0.008,,-0.285,,-0.092,0.143
PSD3 (UniProt Q9NYI0),,-0.262 (active),-0.14,-0.113,,,0.017,-0.095,,-0.02
PUM1 (UniProt Q14671),,0.058,,,,-0.037,,,,
PIAS4 (UniProt Q8N2W9),,,0.094,,,-0.014,,-0.271,-0.404,
PCF11 (UniProt O94913),,-0.047,-0.333,-0.179,,-0.04,0.001,-0.113,,0.112
PSMD8 (UniProt K7ERW6),,,,-0.417,,,,,,

Target,log2 fold change [1],log2 fold change [2],log2 fold change [3],log2 fold change [4],log2 fold change [5],log2 fold change [6],log2 fold change [7],log2 fold change [8],log2 fold change [9],log2 fold change [10]
PCNX1 (UniProt Q96RV3),,,0.042,-0.043,,,-0.237,-0.11,-0.14,-0.269
POLB (UniProt P06746),-0.103,,,,0.107,-0.106,0.189,,0.113,-0.026
PMS2CL (UniProt Q68D20),,,0.185,,,,,0.095,0.062,
PCBP2 (UniProt F8VZX2),,,0.158,,,,,0.193,,
PHC3 isoform 7 (UniProt Q8NDX5),0.158,,-0.125,,0.1,,0.172,-0.018,0.567 (active),-0.014
POM121 (UniProt Q96HA1),-0.015,-0.199,,-0.083,0.01,0.055,0.045,,0.05,-0.045
PSMA3 (UniProt H0YJ03),,-0.059,,-0.048,,,0.081,,,0.143
PIGH (UniProt Q14442),,-0.021,-0.087,-0.021,,0.18,0.031,0.093,-0.128,-0.05
POLR2E (UniProt P19388),,0,-0.021,-0.02,,-0.115,-0.001,0.134,0.117,-0.088
PDSS2 (UniProt Q86YH6),-0.108,-0.015,,0.011,-0.009,0.041,0.018,,0.026,-0.029
PSMC3 (UniProt E9PLG2),-0.62,,-0.077,0.117,-0.438,,,0.097,-0.327,
PDE4DIP (UniProt E9PS60),,,,-0.172,,,0.06,,,-0.051
PTEN isoform 2 (UniProt P60484),,,,,,0.024,0.089,,,0.066
PEX5 isoform 4 (UniProt P50542),0.019,0.002,,0.041,0,,,,0.163,
PRKX (UniProt P51817),,,-0.243,,,,,0.153,,
PUF60 isoform 2 (UniProt Q9UHX1),,0.024,-0.137,0.21,,,,0.069,,
PDE4A (UniProt P27815),,-0.67 (active),,0.047,,,,,-0.017,
PHLDB1 isoform 2 (UniProt Q86UU1),,0.112,-0.057,-0.186,,0.229,-0.014,0.045,-0.178,-0.117
PPP2R5B (UniProt Q15173),,0.017,-0.167,-0.006,,0.112,0.122,0,,0.127
PTP4A3 (UniProt O75365),,,,-0.105,,,,,,
